Reference: PubChem BioAssay (EPA / NIEHS)
The source made the active and inactive calls. Rule for the calls: active = hit-call score of the fitted dose curve at least 0.9, where 1 is the maximum; inactive = score below 0.9.

Experiments:
[1] = read-out: serum amyloid A (SAA), SAA1 (gene 6288); assay: BSK_CASM3C_SAA: BioMAP Diversity Plus: CASM3C Assay for serum amyloid A (SAA) Biomarker Activity (AID 2283049); details: primary human coronary artery smooth muscle cells; actives raise or lower the signal;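 note: SAA protein level quantified by ELISA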
[2] = BSK_CASM3C_SRB: Viability Assessment in the BioMAP Diversity Plus: CASM3C Assay (AID 2283050); details: primary human coronary artery smooth muscle cells
[3] = read-out: Thrombomodulin, THBD (gene 7056); assay: BSK_CASM3C_Thrombomodulin: BioMAP Diversity Plus: CASM3C Assay for Thrombomodulin Biomarker Activity (AID 2283051); details: primary human coronary artery smooth muscle cells; actives raise or lower the signal;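 note: thrombomodulin protein level measured by ELISA 24 h after dosing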
[4] = read-out: Tissue Factor, F3 (gene 2152); assay: BSK_CASM3C_TissueFactor: BioMAP Diversity Plus: CASM3C Assay for Tissue Factor Biomarker Activity (AID 2283052); details: primary human coronary artery smooth muscle cells; actives raise or lower the signal;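 note: cell surface tissue factor protein level read by ELISA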
[5] = read-out: Interferon-gamma inducible Protein 10 (IP10), CXCL10 (gene 3627); assay: BSK_hDFCGF_IP10: BioMAP Diversity Plus: hDFCGF Assay for Interferon-gamma inducible Protein 10 (IP10) Biomarker Activity (AID 2283053); details: primary human foreskin fibroblasts; actives raise or lower the signal
Procedure, shortened: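 Human foreskin fibroblast primary cells (hDFCGF system) were dosed with chemical and assayed at 24 h; IP-10 measured by ELISA. Activity fitted bidirectionally relative to DMSO negative control as baseline.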

[6] = read-out: Urokinase-type plasminogen activator receptor (uPAR), PLAUR (gene 5329); assay: BSK_CASM3C_uPAR: BioMAP Diversity Plus: CASM3C Assay for Urokinase-type plasminogen activator receptor (uPAR) Biomarker Activity (AID 2283054); details: primary human coronary artery smooth muscle cells; actives raise or lower the signal;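 note: cell-surface uPAR protein level quantified by ELISA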
[7] = read-out: Vascular cell adhesion molecule 1 (VCAM1), VCAM1 (gene 7412); assay: BSK_CASM3C_VCAM1: BioMAP Diversity Plus: CASM3C Assay for Vascular cell adhesion molecule 1 (VCAM1) Biomarker Activity (AID 2283055); details: primary human coronary artery smooth muscle cells; actives raise or lower the signal;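 note: VCAM-1 protein level quantified by ELISA on the cells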
[8] = read-out: Collagen III, COL3A1 (gene 1281); assay: BSK_hDFCGF_CollagenIII: BioMAP Diversity Plus: hDFCGF Assay for Collagen III Biomarker Activity (AID 2283056); details: primary human foreskin fibroblasts; actives raise or lower the signal
Procedure, shortened: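 Human foreskin fibroblast primary cultures sampled 24 h after dosing; Collagen III quantified by ELISA. Signal fitted bidirectionally against DMSO baseline.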

[9] = read-out: Epidermal growth factor receptor (EGFR), EGFR (gene 1956); assay: BSK_hDFCGF_EGFR: BioMAP Diversity Plus: hDFCGF Assay for Epidermal growth factor receptor (EGFR) Biomarker Activity (AID 2283057); details: primary human foreskin fibroblasts; actives raise or lower the signal
Procedure, shortened: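 Primary human foreskin fibroblasts were exposed to compound for 24 h, after which cell-surface EGFR was quantified by ELISA. Activity was fitted bidirectionally against the DMSO negative control as baseline.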

[10] = read-out: Interleukin-8 (IL8), CXCL8 (gene 3576); assay: BSK_hDFCGF_IL8: BioMAP Diversity Plus: hDFCGF Assay for Interleukin-8 (IL8) Biomarker Activity (AID 2283058); details: primary human foreskin fibroblasts; actives raise or lower the signal
Procedure, shortened: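 Primary human foreskin fibroblasts (hDFCGF system) dosed with chemical; IL-8 measured by ELISA 24 hours later. Bidirectional curve fitting relative to DMSO baseline; cytotoxicity tracked in parallel cultures by SRB total protein staining.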

[11] = BSK_hDFCGF_Proliferation: Cell Proliferation Assessment in the BioMAP Diversity Plus: hDFCGF Assay (AID 2283059); details: primary human foreskin fibroblasts;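 note: curves fitted for both rise and fall of signal versus DMSO baseline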
Procedure, shortened: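 Sub-confluent human foreskin fibroblast cultures receive test chemical […]. Relative cell number is quantified by sulforhodamine B staining (0.1%, after 10% TCA fixation) at 560 nm, with bidirectional fitting referenced to DMSO.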

[12] = read-out: Macrophage colony-stimulating factor (MCSF), CSF1 (gene 1435); assay: BSK_hDFCGF_MCSF: BioMAP Diversity Plus: hDFCGF Assay for Macrophage colony-stimulating factor (MCSF) Biomarker Activity (AID 2283060); details: primary human foreskin fibroblasts; actives raise or lower the signal
Procedure, shortened: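 Human foreskin fibroblast primary cultures; M-CSF measured by ELISA 24 hours after chemical dosing. Bidirectional fitting relative to DMSO, with overt cytotoxicity tracked by parallel SRB total-protein staining (0.1% SRB, 10% TCA fixation, 560 nm).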

[13] = BSK_hDFCGF_SRB: Viability Assessment in the BioMAP Diversity Plus: hDFCGF Assay (AID 2283061); details: primary human foreskin fibroblasts;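 note: cells exposed to compound for 24 h before the read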
Procedure, shortened: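 Human foreskin fibroblasts in 96-well plates were treated 24 h. Total protein was measured by 0.1% SRB staining after 10% TCA fixation, read at 560 nm. Data were fitted bidirectionally against DMSO.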

[14] = read-out: TIMP metallopeptidase inhibitor 1 (TIMP1), TIMP1 (gene 7076); assay: BSK_hDFCGF_TIMP1: BioMAP Diversity Plus: hDFCGF Assay for TIMP metallopeptidase inhibitor 1 (TIMP1) Biomarker Activity (AID 2283062); details: primary human foreskin fibroblasts; actives raise or lower the signal
Procedure, shortened: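 Human foreskin fibroblast primary cultures dosed for 24 h; secreted/surface TIMP-1 quantified by ELISA. Bidirectional curve fitting against DMSO baseline; cytotoxicity tracked in parallel cultures by SRB total-protein staining.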

[15] = read-out: Monokine induced gamma interferon (MIG), CXCL9 (gene 4283); assay: BSK_hDFCGF_MIG: BioMAP Diversity Plus: hDFCGF Assay for Monokine induced gamma interferon (MIG) Biomarker Activity (AID 2283063); details: primary human foreskin fibroblasts; actives raise or lower the signal
Procedure, shortened: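 MIG/CXCL9 measured by ELISA 24 h after dosing primary human skin fibroblasts. Activity fitted in both directions against DMSO controls. Cytotoxicity was checked in parallel cultures by SRB staining read at 560 nm.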

[16] = read-out: Matrix Metallopeptidase 1 (MMP1), MMP1 (gene 4312); assay: BSK_hDFCGF_MMP1: BioMAP Diversity Plus: hDFCGF Assay for Matrix Metallopeptidase 1 (MMP1) Biomarker Activity (AID 2283064); details: primary human foreskin fibroblasts; actives raise or lower the signal
Procedure, shortened: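 Primary human foreskin fibroblasts exposed to chemicals for 24 h; MMP1 measured by ELISA. Cytotoxicity tracked by SRB staining in parallel cultures; bidirectional fit relative to DMSO.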

[17] = read-out: Vascular cell adhesion molecule 1 (VCAM1), VCAM1 (gene 7412); assay: BSK_hDFCGF_VCAM1: BioMAP Diversity Plus: hDFCGF Assay for Vascular cell adhesion molecule 1 (VCAM1) Biomarker Activity (AID 2283065); details: primary human foreskin fibroblasts; actives raise or lower the signal
Procedure, shortened: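 Human foreskin fibroblast primary cells dosed with chemical, VCAM-1 measured by ELISA at 24 h. Bidirectional curve fitting relative to DMSO as negative control/baseline.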

[18] = read-out: Plasminogen activator inhibitor-1 (PAI1), SERPINE1 (gene 5054); assay: BSK_hDFCGF_PAI1: BioMAP Diversity Plus: hDFCGF Assay for Plasminogen activator inhibitor-1 (PAI1) Biomarker Activity (AID 2283066); details: primary human foreskin fibroblasts; actives raise or lower the signal
Procedure, shortened: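 Human foreskin fibroblasts in the hDFCGF system were dosed with compound for 24 h; PAI-1 was quantified by ELISA. Bidirectional curve fitting used DMSO as negative control and baseline.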

[19] = read-out: Intercellular Adhesion Molecule 1 (ICAM1), ICAM1 (gene 3383); assay: BSK_KF3CT_ICAM1: BioMAP Diversity Plus: KF3CT Assay for Intercellular Adhesion Molecule 1 (ICAM1) Biomarker Activity (AID 2283067); details: primary human keratinocytes with fibroblasts; actives raise or lower the signal
Procedure, shortened: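 Human keratinocyte–foreskin fibroblast co-culture was treated for 24 h. Cell-surface ICAM-1 was quantified by ELISA, fitted bidirectionally relative to DMSO. Cytotoxicity was checked in parallel cultures by SRB total-protein staining.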

[20] = read-out: Interferon-gamma inducible Protein 10 (IP10), CXCL10 (gene 3627); assay: BSK_KF3CT_IP10: BioMAP Diversity Plus: KF3CT Assay for Interferon-gamma inducible Protein 10 (IP10) Biomarker Activity (AID 2283068); details: primary human keratinocytes with fibroblasts; actives raise or lower the signal
Procedure, shortened: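 ELISA read-out of IP-10 after 24 h chemical dosing of human skin primary co-culture (keratinocytes, foreskin fibroblasts). Gain or loss of signal relative to DMSO, bidirectional curve fit.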

Measured: outcome

Nc1nc(N)nc(NC2CC2)n1
inactive: all assays above

COc1cccc(C(=O)NN(C(=O)c2cc(C)cc(C)c2)C(C)(C)C)c1C
inactive: all assays above

CN(C)C(=O)Nc1cccc(C(F)(F)F)c1
inactive: all assays above
